# “And” between values parts separate entries of the source, which are not always exact repeats. Equal entries are not always repeated. Results filed as inconclusive are left out. The source made the active and inactive calls. Rule for the calls, unless noted: active = hit-call score of the fitted dose curve at least 0.9, where 1 is the maximum; inactive = score below 0.9.
# What was measured:
# [1] = target: human Esterase Plasma (ES), BCHE (gene 590) (UniProt P06276); assay: NVS_ENZ_hES: NovaScreen (NVS) Enzymatic Assay for human Esterase Plasma (ES) (AID 2283157; active = hit-call score of the fitted dose curve at least 0.9, where 1 is the maximum)
# Method in brief: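 Human plasma-derived enzyme, cell-free, colorimetric readout at 0.25 h. Primary screen 25 uM in duplicate; hits (e.g. ≥30% inhibition) rerun singleton up to 50 uM. DMSO = negative control/baseline.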
# [2] = target: human CYP19A1, CYP19A1 (gene 1588) (UniProt P11511); assay: NVS_ADME_hCYP19A1: NovaScreen (NVS) CYP450-related Enzyme Activity (ADME) Assay for human CYP19A1 (AID 2283098; active = hit-call score of the fitted dose curve at least 0.9, where 1 is the maximum;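 for AC50: potency for inhibitors seen as loss of fluorescent enzyme signal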)
# Method in brief: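 Fluorescence intensity read-out; activity taken as signal loss relative to acetonitrile vehicle. Extracted enzyme, specific substrate, no cells, 0.5 h exposure. Duplicate single-point screen at 10 uM, then concentration–response follow-up for actives.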
# [3] = target: Bile acid receptor (Homo sapiens) (UniProt Q96RI1); assay: OT_FXR_FXRSRC1_0480: Odyssey Thera (OT) 8-hour HEK293T Protein-Complementation Assay for Farnesoid X receptor/SRC-1 Co-activator (AID 2283383; active = hit-call score of the fitted dose curve at least 0.9, where 1 is the maximum)
# Method in brief: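 Fluorescence intensity read-out, 8 h post-dose, HEK293T protein-fragment complementation; FXR bait and SRC-1 prey each linked to reporter fragments. Activity scored as signal increase over DMSO negative control.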
# [4] = read-out: Monokine induced gamma interferon (MIG), CXCL9 (gene 4283); assay: BSK_KF3CT_MIG: BioMAP Diversity Plus: KF3CT Assay for Monokine induced gamma interferon (MIG) Biomarker Activity (AID 2284248); conditions: primary human keratinocytes with fibroblasts
# Method in brief: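 KF3CT system: keratinocyte/fibroblast co-culture, 24 h post-dose, MIG by ELISA; activity vs DMSO, positive fitting direction.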
# [5] = read-out: Interferon-inducible T-cell alpha chemoattractant (ITAC), CXCL11 (gene 6373); assay: BSK_hDFCGF_ITAC: BioMAP Diversity Plus: hDFCGF Assay for Interferon-inducible T-cell alpha chemoattractant (ITAC) Biomarker Activity (AID 2284251); conditions: primary human foreskin fibroblasts
# Method in brief: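 Measured by ELISA, the chemokine level serves as the endpoint in human skin fibroblast primary cultures 24 h after compound addition. Increases relative to DMSO-treated wells define activity.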
# [6] = read-out: Plasminogen activator inhibitor-1 (PAI1), SERPINE1 (gene 5054); assay: BSK_KF3CT_PAI1: BioMAP Diversity Plus: KF3CT Assay for Plasminogen activator inhibitor-1 (PAI1) Biomarker Activity (AID 2284252); conditions: primary human keratinocytes with fibroblasts
# Method in brief: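 Keratinocyte + dermal fibroblast co-culture (human primary); 24 h post-dose; PAI-1 by ELISA; gain-of-signal fit vs DMSO control.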
# [7] = read-out: Intercellular Adhesion Molecule 1 (ICAM1), ICAM1 (gene 3383); assay: BSK_BE3C_ICAM1: BioMAP Diversity Plus: BE3C Assay for Intercellular Adhesion Molecule 1 (ICAM1) Biomarker Activity (AID 2284278); conditions: primary human bronchial epithelial cells;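 for outcome: cell-surface ICAM-1 protein level quantified by ELISA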
# Method in brief: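 ELISA read-out of ICAM-1 on human lung bronchial epithelial primary cells, 24 h post-dosing; positive-direction curve fit, DMSO = baseline. SRB total-protein staining of parallel cultures flagged overt cytotoxicity.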
# [8] = read-out: Interferon-inducible T-cell alpha chemoattractant (ITAC), CXCL11 (gene 6373); assay: BSK_BE3C_ITAC: BioMAP Diversity Plus: BE3C Assay for Interferon-inducible T-cell alpha chemoattractant (ITAC) Biomarker Activity (AID 2284279); conditions: primary human bronchial epithelial cells
# Method in brief: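 ELISA read-out of I-TAC after 24 h chemical dosing of human lung primary bronchial epithelial cells; gain-of-signal fit vs DMSO baseline. Parallel SRB total-protein staining (0.1% SRB, 10% TCA fixation, 560 nm) assessed cytotoxicity.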
# [9] = read-out: Interleukin-8 (IL8), CXCL8 (gene 3576); assay: BSK_BE3C_IL8: BioMAP Diversity Plus: BE3C Assay for Interleukin-8 (IL8) Biomarker Activity (AID 2284280); conditions: primary human bronchial epithelial cells
# Method in brief: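 Dose human bronchial epithelial cells with chemical; incubate 24 h; quantify IL-8 by ELISA; fit response upward versus DMSO controls.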
# [10] = read-out: Epidermal growth factor receptor (EGFR), EGFR (gene 1956); assay: BSK_BE3C_EGFR: BioMAP Diversity Plus: BE3C Assay for Epidermal growth factor receptor (EGFR) Biomarker Activity (AID 2284281); conditions: primary human bronchial epithelial cells
# Method in brief: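 ELISA read-out of EGFR levels on human bronchial epithelial primary cells collected 24 h post-dosing. DMSO served as negative control and baseline for gain-of-signal fitting.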
# [11] = read-out: Matrix Metallopeptidase 9 (MMP9), MMP9 (gene 4318); assay: BSK_BE3C_MMP9: BioMAP Diversity Plus: BE3C Assay for Matrix Metallopeptidase 9 (MMP9) Biomarker Activity (AID 2284283); conditions: primary human bronchial epithelial cells
# Method in brief: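 BE3C, human bronchial epithelial primary cells; 24 h post-dose; MMP-9 by ELISA; positive fit vs DMSO; SRB (0.1%, TCA-fixed, 560 nm) parallel cytotox.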
# [12] = read-out: Plasminogen activator inhibitor-1 (PAI1), SERPINE1 (gene 5054); assay: BSK_CASM3C_PAI1: BioMAP Diversity Plus: CASM3C Assay for Plasminogen activator inhibitor-1 (PAI1) Biomarker Activity (AID 2284284); conditions: primary human coronary artery smooth muscle cells;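 note: PAI-1 protein level measured by ELISA 24 h after dosing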
# [13] = read-out: Monocyte Chemoattractant Protein-1 (MCP1), CCL2 (gene 6347); assay: BSK_hDFCGF_MCP1: BioMAP Diversity Plus: hDFCGF Assay for Monocyte Chemoattractant Protein-1 (MCP1) Biomarker Activity (AID 2284285); conditions: primary human foreskin fibroblasts
# Method in brief: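 MCP-1 ELISA readout was taken 24 hours after dosing primary human dermal fibroblasts in the hDFCGF system, with DMSO as baseline. Parallel sulforhodamine B staining of total protein tracked overt cytotoxicity.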
# [14] = read-out: Intercellular Adhesion Molecule 1 (ICAM1), ICAM1 (gene 3383); assay: BSK_hDFCGF_ICAM1: BioMAP Diversity Plus: hDFCGF Assay for Intercellular Adhesion Molecule 1 (ICAM1) Biomarker Activity (AID 2284287); conditions: primary human foreskin fibroblasts
# Method in brief: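 ICAM-1 ELISA readout 24 h after dosing, DMSO as baseline, in human dermal foreskin fibroblast cultures. Cytotoxicity checked in parallel wells by SRB staining (0.1% SRB, 10% TCA fixation, 560 nm).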
# [15] = read-out: TIMP metallopeptidase inhibitor 2 (TIMP2), TIMP2 (gene 7077); assay: BSK_hDFCGF_TIMP2: BioMAP Diversity Plus: hDFCGF Assay for TIMP metallopeptidase inhibitor 2 (TIMP2) Biomarker Activity (AID 2284289); conditions: primary human foreskin fibroblasts
# Method in brief: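 Primary human foreskin fibroblasts in the hDFCGF system, dosed for 24 h; TIMP-2 level measured by ELISA, fitted in the positive direction against DMSO; cytotoxicity checked in parallel by sulforhodamine B total protein staining.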
# [16] = read-out: Thrombomodulin, THBD (gene 7056); assay: BSK_LPS_Thrombomodulin: BioMAP Diversity Plus: LPS Assay for Thrombomodulin Biomarker Activity (AID 2284296); conditions: primary human HUVEC with PBMC
# Method in brief: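 Thrombomodulin on the surface of LPS-activated endothelial/PBMC co-cultures was quantified by ELISA at 24 hours post-dosing, with DMSO as baseline. Parallel SRB total-protein staining flagged overt cytotoxicity.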
# CD69, CD69 (gene 969) = assay: BSK_LPS_CD69: BioMAP Diversity Plus: LPS Assay for CD69 Biomarker Activity (AID 2284303); conditions: primary human HUVEC with PBMC
# Method in brief: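 CD69 surface levels were read by ELISA after 24 h chemical treatment of an LPS-stimulated HUVEC plus PBMC co-culture; positive-direction fit against DMSO vehicle.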
# [17] = IUF_NPC1b_proliferation_BrdU_72hr: Leibniz Research Institute for Environmental Medicine (IUF) 72-hour Neural Progenitor Cell Bromodeoxyuridine (BrdU) Proliferation Assay (NPC1b) (AID 2284207)
# Method in brief: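 Luminescent BrdU ELISA measured DNA synthesis during the last 16 h of a 72 h exposure of primary human neural progenitor spheres grown with EGF and FGF. Signal was fitted relative to DMSO controls.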
# [18] = CCTE_Mundy_HCI_Cortical_Synap_Neur_Matur_NeuriteSpotCountPerNeuriteLength: CCTE's Synaptogenesis and Neurite Maturation Assay in rat cortical cells for Neurite Spot Count per Neurite Length, Mundy Lab (AID 2284210)
# Method in brief: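 Read-out: synaptophysin puncta counted along MAP2-stained neurites, normalised to neurite length, by automated high-content imaging. Rat cortical cells; AraC DIV 5; chemical dosing DIV 7; termination DIV 12. DMSO baseline.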
# [19] = CCTE_Mundy_HCI_Cortical_NOG_NeuriteLength: CCTE's Neurite Outgrowth Assay in rat cortical cells for Neurite Length, Mundy Lab (AID 2284213);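 for AC50: neurites imaged about 48 to 50 h after chemical exposure began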
# Method in brief: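 First, rat primary cortical cells were plated and, 2 h later, given test chemical as a 1/10 dilution. Finally, βIII-tubulin immunostaining enabled automated imaging of neurite length.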
# human CYP19A1, CYP19A1 (gene 1588), sequence (P11511 whole entry, looked up): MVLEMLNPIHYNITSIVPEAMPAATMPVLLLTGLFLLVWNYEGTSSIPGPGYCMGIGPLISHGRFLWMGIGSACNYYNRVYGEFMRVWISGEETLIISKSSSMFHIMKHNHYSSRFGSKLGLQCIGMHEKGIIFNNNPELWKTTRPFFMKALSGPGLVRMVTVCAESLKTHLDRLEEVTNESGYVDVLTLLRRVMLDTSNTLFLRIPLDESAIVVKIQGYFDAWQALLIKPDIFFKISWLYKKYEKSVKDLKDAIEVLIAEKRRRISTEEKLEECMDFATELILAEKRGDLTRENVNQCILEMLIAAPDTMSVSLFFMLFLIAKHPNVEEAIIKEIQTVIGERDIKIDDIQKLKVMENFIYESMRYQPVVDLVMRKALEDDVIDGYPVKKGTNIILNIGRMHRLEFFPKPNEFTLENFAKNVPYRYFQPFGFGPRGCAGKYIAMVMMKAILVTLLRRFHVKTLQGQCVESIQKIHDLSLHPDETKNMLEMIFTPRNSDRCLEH
# Bile acid receptor (Homo sapiens), sequence (Q96RI1 whole entry, looked up, the tested form may be a part): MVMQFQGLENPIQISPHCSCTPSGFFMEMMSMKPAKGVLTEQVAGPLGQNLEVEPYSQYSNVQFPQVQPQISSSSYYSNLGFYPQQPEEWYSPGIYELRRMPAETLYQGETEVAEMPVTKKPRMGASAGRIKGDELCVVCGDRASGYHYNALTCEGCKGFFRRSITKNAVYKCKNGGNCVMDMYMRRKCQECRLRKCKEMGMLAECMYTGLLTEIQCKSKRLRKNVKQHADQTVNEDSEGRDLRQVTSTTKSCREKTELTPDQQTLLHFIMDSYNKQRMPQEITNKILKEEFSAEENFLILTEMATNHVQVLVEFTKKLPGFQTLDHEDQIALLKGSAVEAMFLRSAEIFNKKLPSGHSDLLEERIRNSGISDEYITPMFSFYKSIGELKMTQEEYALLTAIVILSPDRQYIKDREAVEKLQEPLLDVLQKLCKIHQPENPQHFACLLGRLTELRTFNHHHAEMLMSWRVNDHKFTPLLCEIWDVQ
# human Esterase Plasma (ES), BCHE (gene 590), sequence (P06276 whole entry, looked up): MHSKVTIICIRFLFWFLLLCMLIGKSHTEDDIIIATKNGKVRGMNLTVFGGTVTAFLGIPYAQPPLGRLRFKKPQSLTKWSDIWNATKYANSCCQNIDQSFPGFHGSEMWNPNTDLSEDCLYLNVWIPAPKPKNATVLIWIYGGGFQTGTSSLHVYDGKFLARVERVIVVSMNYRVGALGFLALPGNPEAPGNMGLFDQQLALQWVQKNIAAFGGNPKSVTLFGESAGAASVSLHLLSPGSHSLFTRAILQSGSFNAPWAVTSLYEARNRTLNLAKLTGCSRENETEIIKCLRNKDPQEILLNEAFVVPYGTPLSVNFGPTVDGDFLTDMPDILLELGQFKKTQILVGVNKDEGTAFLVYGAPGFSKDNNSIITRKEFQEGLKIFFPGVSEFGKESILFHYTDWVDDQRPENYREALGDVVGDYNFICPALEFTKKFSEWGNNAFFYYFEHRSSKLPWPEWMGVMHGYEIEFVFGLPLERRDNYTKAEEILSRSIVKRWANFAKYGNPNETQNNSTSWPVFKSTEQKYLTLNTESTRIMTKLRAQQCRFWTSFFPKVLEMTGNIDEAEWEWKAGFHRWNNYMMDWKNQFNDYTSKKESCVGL
structure (smiles),measurement,setting,value
COC(C)(C)CCC[C@H](C)C/C=C/C(C)=C/C(=O)OC(C)C,AC50,[1],16.5 µM (active)
CCOP(=O)(OCC)Oc1ccc([N+](=O)[O-])cc1,AC50,[2],6.54 µM (active)
same,outcome,[3],inactive
COc1ccc(CO)cc1,outcome,[4],inactive
same,outcome,[5],inactive
same,outcome,[6],inactive
same,outcome,[7],inactive
same,outcome,[8],inactive
same,outcome,[9],inactive
same,outcome,[10],inactive
same,outcome,[11],inactive
same,outcome,[12],inactive
same,outcome,[13],inactive
same,outcome,[14],inactive
same,outcome,[15],inactive
same,outcome,[16],inactive
same,outcome,"CD69, CD69 (gene 969)",inactive
CC1(C)[C@H](C(=O)O[C@H](C#N)c2cccc(Oc3ccccc3)c2)[C@@H]1C=C(Br)Br,outcome,[2],inactive
same,outcome,[17],inactive
same,outcome,[18],inactive
same,outcome,[19],inactive
Oc1ccc(C2(c3ccc(O)cc3)c3ccccc3-c3ccccc32)cc1,AC50,[4],7.47 µM (active) and 7.4 µM (active)
same,AC50,[5],1.8 µM (active) and 1.21 µM (active)
same,AC50,[6],5.43 µM (active)
same,AC50,[7],7.57 µM (active) and 7.24 µM (active)
same,AC50,[8],5.43 µM (active) and 5.42 µM (active)
same,AC50,[9],6.88 µM (active) and 5.35 µM (active)
same,outcome,[10],inactive
same,AC50,[11],383 nM (active) and 5.33 µM (active)
same,AC50,[12],20 µM (active)
same,AC50,[13],3.59 µM (active) and 2.48 µM (active)
same,AC50,[14],3.15 µM (active) and 2.69 µM (active)
same,AC50,[15],1.41 µM (active) and 1.34 µM (active)
same,AC50,[16],5.13 µM (active) and 5.21 µM (active)
same,AC50,"CD69, CD69 (gene 969)",14.3 µM (active) and 13.1 µM (active)
CNC(=N[N+](=O)[O-])NCC1CCOC1 (stereo not given),outcome,[17],inactive
same,outcome,[18],inactive
same,outcome,[19],inactive
O=[N+]([O-])O,outcome,[4],inactive
same,outcome,[5],inactive
same,outcome,[6],inactive
same,outcome,[7],inactive
same,outcome,[8],inactive
same,outcome,[9],inactive
same,outcome,[10],inactive
same,outcome,[11],inactive
same,outcome,[12],inactive
same,outcome,[13],inactive
same,outcome,[14],inactive
same,outcome,[15],inactive
same,outcome,[16],inactive
same,outcome,"CD69, CD69 (gene 969)",inactive
CC(C)CCCCCCCOP(=O)(Oc1ccccc1)Oc1ccccc1,outcome,[17],inactive
Cc1ccc(OP(=O)(Oc2ccc(C)cc2)Oc2ccc(C)cc2)cc1 (tested in a mixture with another compound),AC50,[18],15 µM (active)
same,AC50,[19],21.4 µM (active)
COc1cc(OC)nc(Oc2cccc(Oc3nc(OC)cc(OC)n3)c2C(=O)O)n1,outcome,[3],inactive
CC1OC(C)OC(C)O1 (stereo not given),outcome,[1],inactive
Cc1cc(C)c(C2=C(OC(=O)CC(C)(C)C)C3(CCCC3)OC2=O)c(C)c1,outcome,[3],inactive
Nc1ccc(-c2ccc(N)c(N)c2)cc1N,AC50,[1],29.1 µM (active)
CCC(=O)c1ccc(Cl)cc1,outcome,[2],inactive
